Only some compounds are listed: those with a hit (about 4.2% of all), similar ones and a draw of the others.
CHOP inh: CHOP inhibition in unfolded protein response | CHO-K1 CHOP-promoter luciferase, tunicamycin-induced, 15-18 h | inhibition, % at 10 µM | hit rate 3.8% among 220,000;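 active means compounds that reduced the stress-induced luciferase reporter signal by more than about 70% of percent inhibition, limit read from the data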
S1P4 antag: human S1P4 receptor antagonism | O95977 | S1P4-expressing cells, antagonist mode, reporter read-out | inhibition, % at 4.98 µM | hit rate 0.26% among 220,000; in the data active means inhibition above about 29%
Target sequence (O95977 whole entry, looked up): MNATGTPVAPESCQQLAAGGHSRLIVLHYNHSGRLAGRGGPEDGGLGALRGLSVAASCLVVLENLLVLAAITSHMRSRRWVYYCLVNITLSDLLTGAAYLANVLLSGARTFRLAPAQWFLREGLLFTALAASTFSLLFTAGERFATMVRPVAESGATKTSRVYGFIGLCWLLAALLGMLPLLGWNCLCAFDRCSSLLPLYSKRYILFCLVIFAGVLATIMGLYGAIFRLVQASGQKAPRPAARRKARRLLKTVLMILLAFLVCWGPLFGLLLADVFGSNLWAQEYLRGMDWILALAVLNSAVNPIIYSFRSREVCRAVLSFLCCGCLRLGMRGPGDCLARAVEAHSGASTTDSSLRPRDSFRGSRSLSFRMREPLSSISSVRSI
S1P4 ag: agonists of human S1P4 receptor. AID 1509. activation, % at 4.98 µM. S1P4-expressing cell line, agonist reporter assay. O95977. hit rate 0.35% among 220,000; in the data active means activation above about 11%
Hsp70 act: Hsp70 transcriptional activation, primary screen | HeLa Hsp70 promoter luciferase reporter, luminescence; scaled: vehicle 0, proteasome-inhibitor control 100% | activation, % at 10 µM | hit rate 0.04% among 200,000 | AID 1203;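 active means activation above the mean across all tested compounds plus 3 SD, cutoff set per campaign, cut at about 5.5% in these data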
Large screens that a line does not name were inactive.

CCOC(=O)c1ccc(-c2ccc(/C=N/NC(=O)CN(c3ccccc3Cl)S(C)(=O)=O)o2)cc1	none
CCCCc1nc(N)c(C#N)c(-c2ccco2)c1CCC	CHOP inh 77
O=C(Nc1ccc2oc(-c3cccc(F)c3)nc2c1)c1ccccc1F	CHOP inh 73
O=C(Cn1cc2c(n1)CCCC2)Nc1cc(-c2cccc(Cl)c2)no1	CHOP inh 95.4
Cc1ccc(SC(C)C(=O)Nc2ccncc2)cc1 (stereo unspecified)	none
CCOc1ccccc1NC(=O)CN(c1ccc(OC)cc1)S(=O)(=O)c1c(C)noc1C	none (no result: CHOP inh)
CCOC(=O)c1c(C)[nH]c(C(=O)OCCOc2ccccc2C)c1C	CHOP inh 74
COc1cc(C(=O)OCC(=O)NC(=O)c2cccn2C)ccc1OC(F)F	none
COCCNC(=S)N(CCc1c(C)[nH]c2ccc(C)cc12)Cc1cc(OC)c(OC)c(OC)c1	none
COc1ccc(N/N=C(\C#N)C(N)=O)cc1	none
C=CCn1c(C)c(C(C)=O)c(N2CCCC2)nc1=S	none
O=C(O)c1cccc(N2C(=O)c3cccc4c(Cl)ccc(c34)C2=O)c1	none
C=C(C)C(=O)Nc1nnc(-c2ccccc2C)s1	none
CC(C)C1N(S(=O)(=O)c2ccccc2)CCN1S(=O)(=O)c1ccccc1	CHOP inh 75.8
COC(=O)c1ccc(N2CCN(S(=O)(=O)c3ccc(Br)cc3)CC2)c([N+](=O)[O-])c1	none
Cc1nc(N)nc(N)c1/C=C/C(C)(C)c1ccc(Cl)cc1	CHOP inh 77
c1ccc(N2CCN(c3ccccc3)C2c2cccnc2)cc1	none
COc1ccc(/C=C/C(=O)Nc2cc(C(F)(F)F)ccc2Cl)cc1	CHOP inh 73.6
CC1CCN(c2nnc(-c3ccccc3)c3ccccc23)CC1	none
CN(C)CCCN(C(=O)c1ccc2c(c1)CCCC2)c1nc2ccc(Cl)cc2s1	CHOP inh 89.9
N#Cc1nc(COc2ccc(Br)cc2)oc1N1CCN(Cc2ccccc2)CC1	CHOP inh 74
CCN(CC)c1ccc(/C=N/NC(=O)c2cc(C)nc3ccccc23)cc1	none (no result: Hsp70 act)
Cc1ccc(/C=c2\sc3nc(-c4cccnc4)nn3c2=O)cc1	none
O=C(Nc1cccc(-c2nc3ccccc3o2)c1)c1ccc(N2C(=O)C3C4C=CC(C4)C3C2=O)cc1 (stereo unspecified)	CHOP inh 71
COc1ccc(/C=N/NC(=O)c2ccc(Cl)cc2)cc1Cn1cc(Cl)cn1	CHOP inh 85.7
O=C(CN1CCCc2ccccc21)Nc1ccc(F)cc1[N+](=O)[O-]	CHOP inh 74
CCOC(=O)C1=C(C)Nc2nc3ccccc3n2C1c1ccccc1 (stereo unspecified)	CHOP inh 78
COCCN1CCN(c2cc(-c3ccccc3)nc3cc(-c4cccc(F)c4)nn23)CC1	CHOP inh 80
Cc1ccc2c(c1)c1c(n2CC(O)Cn2c(C)nc3ccccc32)/C(=N\O)CCC1 (stereo unspecified)	CHOP inh 87
CC(=O)c1cc(CN2CCN(Cc3ccc(C)cc3)C(CCO)C2)cs1 (stereo unspecified)	none
CSc1nc(C)cc(OCC(=O)n2nc(C)cc2C)n1	none
O=C(NC(NC(=S)Nc1c(Cl)cc(Cl)cc1Cl)C(Cl)(Cl)Cl)OCc1ccccc1 (stereo unspecified)	CHOP inh 88.3
CCNc1nc(NC(C)(C)C)nc(N2CCCC2)n1	none
COc1ccc(C2(C)NC(=O)N(CC(=O)Nc3ccc(-c4nc5ccc(C)cc5s4)cc3)C2=O)cc1 (stereo unspecified)	CHOP inh 71.5
Cc1cccc(NC(=S)NC2CCN(Cc3ccccc3)CC2)c1C	none
CCCCCCCCNC(=O)/C(C#N)=C/c1ccccc1[N+](=O)[O-]	CHOP inh 94.1
COc1cc(C=O)ccc1Oc1nc(Nc2ccc(F)cc2F)nc(N2CCOCC2)n1	none
COC(=O)c1c(NC(=O)C2CC2)sc2c1CCCC2	CHOP inh 76.8
Cn1c2ccccc2n2c(=O)c(Cl)c(-c3ccccc3)c(C#N)c12	CHOP inh 72.9
CCC(=O)Nc1ccccc1-c1nnn(CC(=O)N2c3ccccc3CC2C)n1 (stereo unspecified)	CHOP inh 76.1
COc1cc(C(C)=O)ccc1OCC(O)CN(CCO)Cc1ccccc1 (stereo unspecified)	none
CCC(CC)NC(=O)Nc1cccc(C)c1C	none
CN(C)/C=C/C(=O)c1ccc(Br)s1	none
O=C(NC1CCCCCC1)C1CCC(CNS(=O)(=O)c2ccc(Br)s2)CC1 (stereo unspecified)	CHOP inh 94.7
CC(C)(C)C(=O)n1nc(-c2ccccc2)oc1=O	CHOP inh 70.0
CC(C)(C)CC(C)(C)NC(=S)NC1CCN(Cc2ccccc2)CC1	CHOP inh 71.2
CC(C)CC(=O)Nc1cc2nn(-c3ccccc3)nc2cc1Cl	CHOP inh 85.4
CCOC(=O)c1c(NC(=S)Nc2ccc(F)cc2)sc2c1CCC2	CHOP inh 73.6
Cc1ccc(Nc2nc3c(c(=O)[nH]2)CCCC3)cc1	none
COCCn1c(=NC(=O)c2sc3ccccc3c2Cl)sc2cc(S(N)(=O)=O)ccc21	CHOP inh 75
CCC1Oc2ccc(C)cc2N(Cc2cccc(C)c2)C1=O (stereo unspecified)	CHOP inh 96
COC(=O)c1ccc(N2CCN(S(=O)(=O)c3ccc(C)cc3)CC2)c([N+](=O)[O-])c1	CHOP inh 75.4
Cc1noc(NS(=O)(=O)c2ccc(N/C=C/C(=O)c3ccc4c(c3)OCO4)cc2)c1C	none
Cc1ccc2nc(-c3ccc(NC(=O)CCS(=O)(=O)c4ccccc4)cc3)sc2c1	CHOP inh 81.5
Cc1ccc(OCCN(C)C)c([N+](=O)[O-])c1	none
Cc1cc(C(=O)CSc2nc3ccccc3[nH]2)c(C)n1CC1CCCO1 (stereo unspecified)	CHOP inh 73.8
CSc1nc(NC(C)C)nc(N2CCOCC2)n1	none
CN(c1ccc(O)cc1)c1nc(-c2ccccc2)cs1	CHOP inh 90
CC(C)(C)C(=O)NC(=S)NNC(=O)c1ccncc1	none
OC(CN1CCN(Cc2ccccc2)CC1)Cn1c2ccccc2c2ccccc21 (stereo unspecified)	none
CCc1ccccc1NC(=O)/C(C#N)=C/c1ccc(Sc2ccccc2)o1	none
Cc1ccc(CNc2oc(COc3ccccc3Cl)nc2C#N)cc1	CHOP inh 85.3
N#Cc1nc(COc2ccc(F)cc2)oc1N1CCN(Cc2ccccc2)CC1	none
CC(CC(=O)c1cccs1)CC(=O)c1cccs1	none
COc1ccc(/C=C/C(=O)Oc2cccc(/C=N/NC(=O)Cc3ccc(Br)cc3)c2)cc1	CHOP inh 70.8 (no result: Hsp70 act)
Cc1cc(C)cc(-c2nc(-c3ccncc3)no2)c1	CHOP inh 84.5
Cc1cccc(NC(=O)c2cccc3c2-c2ccccc2C3=O)n1	none
Clc1ccc(-c2nnc(CSc3nnc(-c4cccs4)o3)o2)cc1	CHOP inh 70
CCCCCCCCCOC(=O)C(CC(=O)O)N1CCOCC1 (stereo unspecified)	none
O=C(CCc1ccccc1)NC(NC(=S)Nc1cccc(Cl)c1)C(Cl)(Cl)Cl (stereo unspecified)	none
CCN(CC(=O)Nc1cccc(C#N)c1)CC(=O)Nc1cccc(OC)c1	none
COc1cc(C(=O)Nc2cccc(-c3nc4cc(C)ccc4o3)c2)cc(OC)c1OC	CHOP inh 75
CCNc1nc(N2CCOCC2)nc(N(c2ccccc2)c2ccccc2)n1	CHOP inh 72
Cc1ncc([N+](=O)[O-])n1Cc1ccc(Br)cc1	none
Cc1cccc(S(=O)(=O)Nc2ccc(-c3nc4ccc(C)cc4s3)cc2)c1	none

Screening data as filed in PubChem BioAssay.
